# Bioassay records: PubChem BioAssay, National Center for Advancing Translational Sciences (NCATS)
# ELG1 genotoxic: qHTS screen for small molecules that induce genotoxicity in human embryonic kidney (HEK293T) cells expressing luciferase-tagged ELG1 | HEK293T ELG1-luciferase reporter, luminescence, 16 h | Potency, µM (titrated, usually from 46 µM), for the others: top-dose activity change, positive = activation, usual class: activators | actives 1.3% (n = 330,000) | AID 504466, 2011; note: % of control where 0% means no effect; nearly all actives have a fitted effect of over 60% in size
#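 Screening used a luciferase reporter fused to human ELG1 in HEK293T cells. Luminescence was read on a CCD plate imager after 16 hr exposure and 30 min ONE-Glo incubation.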
# ELG1 DNA repair: qHTS screen for small molecules that inhibit ELG1-dependent DNA repair in human embryonic kidney (HEK293T) cells expressing luciferase-tagged ELG1; HEK293T ELG1-luciferase reporter, luminescence, 16 h; DNA damage induced by 5-fluorouridine; Potency, µM (highest dose often 46.1 µM), for inactives: at the highest dose activity change, negative = inhibition, usual class: inhibitors; actives 2.3% (n = 330,000); AID 504467, 2011; note: % is set by controls: 0 for no effect and ±100 for the full control effect; nearly all actives have a fitted effect of over 55% in size
#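 Luminescence from the luciferase reporter, measured 30 min after ONE-Glo reagent at room temperature, was the read-out. Beforehand, 2,000 cells per well were exposed for 16 hr at 37 °C to 5-fluorouridine together with compound or vehicle.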
# SMN2 splice enh: qHTS Assay for Enhancers of SMN2 Splice Variant Expression. HEK293 SMN2-luciferase splicing reporter, luminescence, 30-36 h. Potency, µM (top dose mostly 46.1 µM), inactives show at the highest dose activity change, positive = activation, usual class: activators. actives 2.8% (n = 210,000); note: % of control where 0% means no effect; nearly all actives have a fitted effect of over 55% in size
#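 HEK293 cells carry an SMN2 […]–luciferase reporter in which exon 7 inclusion puts luciferase in frame. Cells were plated 10-12 h before compound addition, then incubated 30-36 h at 37C. ONE-Glo luminescence was read; sodium butyrate at 4.5 mM final served as control.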
# NPC1 promoter act: qHTS Assay for NPC1 Promoter Activators; Huh7 NPC1 promoter luciferase reporter, 24 h; Potency, µM (doses to about 9.22 µM), for the others: at the top dose activation, usual class: activators; actives 2.4% (n = 320,000); AID 485313, 2010; note: % of control where 0% means no effect; nearly all actives have a fitted effect of over 60% in size
#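 Readout is luciferase luminescence, reflecting NPC1 promoter activation in stably transfected Huh7 cells after 24 h compound exposure at 37 °C in reduced-serum medium with 10% FBS.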
# FLuc counter: qHTS profiling assay for firefly luciferase inhibitor/activator using purifed enzyme and Km concentrations of substrates (counterscreen for miR-21 project) | Luciferin 4-monooxygenase (Photinus pyralis), P08659 | purified FLuc, Km substrates, luminescence inhibition | Potency, µM (top dose mostly 57.5 µM), for the others: at the highest dose activity change, negative = inhibition, usual class: inhibitors | actives 6.9% (n = 360,000) | AID 588342, 2011;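 note: plate controls were vehicle for no effect and reference inhibitor for full effect; nearly all actives have a fitted effect of over 55% in size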
# Target sequence (P08659 whole entry, looked up): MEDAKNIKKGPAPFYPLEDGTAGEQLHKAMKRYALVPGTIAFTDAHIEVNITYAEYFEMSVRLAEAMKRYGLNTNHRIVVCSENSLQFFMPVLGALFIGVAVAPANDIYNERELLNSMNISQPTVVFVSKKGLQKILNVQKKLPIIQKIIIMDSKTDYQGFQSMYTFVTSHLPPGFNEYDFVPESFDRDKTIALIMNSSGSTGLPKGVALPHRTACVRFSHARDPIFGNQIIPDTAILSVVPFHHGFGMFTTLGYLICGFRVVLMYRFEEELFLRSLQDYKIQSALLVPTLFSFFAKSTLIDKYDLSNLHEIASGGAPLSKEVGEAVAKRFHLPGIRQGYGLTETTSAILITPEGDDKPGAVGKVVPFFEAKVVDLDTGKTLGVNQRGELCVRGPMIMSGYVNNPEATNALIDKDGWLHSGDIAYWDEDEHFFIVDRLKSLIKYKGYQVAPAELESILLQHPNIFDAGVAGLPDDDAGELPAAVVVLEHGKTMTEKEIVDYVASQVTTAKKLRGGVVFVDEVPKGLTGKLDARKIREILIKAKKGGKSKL
#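 Purified P. pyralis luciferase, 10 nM final, with Km-level 10 uM D-luciferin and 10 uM ATP in 50 mM Tris acetate pH 7.5, 10 mM Mg acetate, 0.01% Tween-20, 0.05% BSA; 6-point qHTS titration about 60 µM downward; luminescence read.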
# Rab9 promoter act: qHTS Assay for Rab9 Promoter Activators; actives 2.8% (n = 320,000); Huh7 Rab9 promoter-luciferase reporter, luminescence, 24 h; Potency, µM (highest dose often 9.22 µM), without a hit: at the highest dose activation, negative = inhibition, hits mostly activators; note: % of control where 0% means no effect; nearly all actives have a fitted effect of over 60% in size
#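 Luminescence read-out: Huh7 cells stably expressing Rab9-luciferase, treated 24 h with compound at 37 °C, then lysed with luciferase reagent for 10 min at ambient before reading.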
# * marks the source's active call; other numbers are inactive results; ? = inconclusive; . = no result shown; [ ] = another dose, or the depositor's remark. The list is not random: actives were taken first. Their share in the collection is about 9.2%. Calls come from the whole dose curve; as a rule, active = well fitted curve in the direction sought with a large enough effect; inconclusive = small, poorly fitted or top-dose-only effect, or another doubt; inactive = no such curve, though single readings can be large; an effect the other way counts as inactive or inconclusive. Potency is the fitted concentration of half-maximal effect.
SMILES,ELG1 genotoxic,ELG1 DNA repair,SMN2 splice enh,NPC1 promoter act,FLuc counter,Rab9 promoter act
COc1ccc(C(=O)Nc2nccs2)cc1OC,?,?,7.08µM*,27.3%,?,?
Cc1nc2ccccn2c1C(=O)N/N=C/c1ccc([N+](=O)[O-])cc1,1.3%,-0.8%,.,2.0%,1.9%,-12.7%
COc1ccc(-c2cc(C(=O)OCC(=O)Nc3cc(C)on3)c3ccccc3n2)cc1OC,6.4%,-12.2%,-5.9%,2.9%,?,-1.5%
CC#CCN1c2ccccc2[C@]23C[C@@H](C(=O)OC)N(S(=O)(=O)c4ccc5c(c4)OCCN5C)C2=NC(C(=O)OC)=C(C(=O)OC)[C@H]13,.,.,3.3%[9.22 µM],.,.,.
O=C(Nc1ccccc1-c1nnc(SCc2ccccc2)o1)c1ccccc1,-4.6%,-3.4%,-22.0%,0.7%,3.6%,0.1%
Cc1oc2ccc(O)cc2c1C(=O)OC(C)C,15.1%,?,-11.6%,-2.1%,15.1µM*,1.4%
N#Cc1c(SCC(=O)Nc2nc3ccccc3s2)sc2c(O)cc(=O)[nH]c12,1.4%,?,.,1.0%,2.39µM*,17.4%
O=C(COC(=O)c1ccc(F)cc1F)c1ccc[nH]1,2.9%,16.9%,.,1.3%,19µM*,-2.5%
O=C(O)c1cccc(-c2nnn(Cc3ccccc3)n2)c1,12.7%,?,2.51µM*,1.41µM*,10.7µM*,0.708µM*
O=C(Nc1cccc(-c2cnc3ccccc3n2)c1)c1ccncc1,2.3%,?,3.6%,0.6%,?,-0.3%
O=C(Nc1cccc(-c2nc3ccccc3o2)c1)c1ccc(N2C(=O)C3C4C=CC(C4)C3C2=O)cc1 (stereo not given),-19.2%,16.4µM*,-23.0%,3.3%,-17.6%,-3.9%
O=c1c2oc3ccccc3c2n(Cc2ccc(Cl)cc2)c(=O)n1Cc1ccccc1,.,.,.,.,-1.9%,.
O=C(Nc1ncc(Cc2ccc(C(F)(F)F)cc2)s1)c1ccc(-c2cccc([N+](=O)[O-])c2)o1,-3.0%,20.6µM*,-59.9%,-12.2%,1.6%,-10.3%
N#Cc1ccccc1CSc1nnc(-c2ccccc2)o1,.,.,11.2µM*,.,3.79µM*,.
c1cc2cc(-c3c(-c4ccc5c(c4)OCO5)noc3-c3ccsc3)ccc2[nH]1,15.2%,?,.,?,10.7µM*,?
CCOC(=O)c1ccc(NS(=O)(=O)c2cn(C)c(C)n2)cc1,.,.,.,.,0.3%,.
Cc1[nH]n(-c2ccccc2)c(=O)c1-c1ccc(Cl)cc1,-1.6%,10.4%,-14.7%,6.8%,?,2.2%
COc1ccc2sc(-c3ccc(S(C)(=O)=O)cc3)c(C(=O)NCCCN3CCCC3=O)c2c1,-8.6%,16.4µM*,.,.,.,.
COc1ccc(CNC(=O)CCc2c(C)nn(-c3ccc(N4CCCCC4)nn3)c2C)cc1,.,.,.,.,-19.2%,.
COc1ccc(NC(=O)c2ccc3snnc3c2)cc1,?,?,12.6µM*,?,9.53µM*,2.82µM*
CCn1c(=O)cc(OCC(=O)Nc2cccnc2)c2ccccc21,13.0%,?,-4.0%,-0.6%,-0.8%,9.0%
COc1ccc(C(=O)O)c(O)c1OC,.,.,-2.1%,.,.,.
CCc1ccc(C(=O)COC(=O)c2cccc(N3C(=O)c4c(C)nc5ccccc5c4C3=O)c2)cc1,0.3%,?,-17.9%,?,1.69µM*,26.3%
CC1=NOC(=O)/C1=C\c1ccc(-c2ccc(Cl)cc2Cl)o1,-0.1%,-16.5%,-7.4%,-13.3%,5.36µM*,-2.2%
CCOC(=O)CSc1nc2cc3c(cc2c(=O)n1CCCC(=O)NCc1ccc2c(c1)OCO2)OCO3,.,.,.,.,4.9%,.
SMILES,ELG1 genotoxic,ELG1 DNA repair,SMN2 splice enh,NPC1 promoter act,FLuc counter,Rab9 promoter act
COc1ccccc1-n1c(SCC(=O)Nc2ccc(NC(C)=O)cc2)nc2c([nH]c3ccccc32)c1=O,9.3%,10.3µM*,.,-1.1%,-10.8%,1.2%
Cc1csc(NC(=O)c2cccnc2)n1,8.7%,?,.,-2.4%,-11.5%,1.6%
CC(=O)c1cccc(NC(=O)Nc2cccs2)c1,-19.5%,-26.8%,15.1%,14.6%,19µM*,9.7%
Cc1nc2c3ccccc3nc(SCC(=O)c3ccc(Cl)cc3)n2n1,-3.6%,-20.2%,-8.0%,-0.1%,-0.2%,-13.0%
CCN1CCN(C(=O)C(=O)c2cn(CC(=O)N3CCCC3)c3ccccc23)CC1,1.2%,?,.,0.1%,3.2%,-1.6%
NNc1nc2cc3c(cc2s1)OCCO3,?,?,.,1.58µM*,6.75µM*,1.58µM*
CC(=O)N1CCN(C(=O)c2cc3ccccc3o2)CC1,7.0%,?,.,-2.5%,0.6%,-2.0%
O=C(N/N=C/c1cn(Cc2cccc(F)c2)c2ccccc12)c1cc(O)cc(O)c1,2.2%,2.5%,.,-0.5%,16.9µM*,0.7%
CCCCNc1c(-c2cccc(-c3cc(C(C)=O)cs3)c2)nc2cc(C)ccn12,-10.5%,?,.,13.2%,6.01µM*,5.3%
O=C(NCC(c1cccs1)N1CCOCC1)c1cn(-c2ccccc2)nc1-c1ccccc1 (stereo not given),-8.6%,?,.,-3.0%,-26.6%,-6.5%
COc1ccc(C(=O)Nc2ccc3ccccc3c2)cc1OC,?,?,.,2.82µM*,9.53µM*,?
Cc1nc2ccccc2c2nc3ccccc3n12,?,-7.7%,4.3%,6.6%,?,2.9%[1.84 µM]
COc1ccc(NC(=O)NC23CC4CC(CC(C4)C2)C3)cc1OC,-1.9%,7.9%,-26.2%,2.1%,?,1.0%
Cc1nc2nc(SCC(=O)N(C)Cc3ccccc3)nn2c(C)c1Cc1ccccc1Cl,.,.,1.4%,.,-4.5%,.
O=[N+]([O-])c1cccc(-c2cnc3ccccc3n2)c1,26.0%,?,.,?,-5.7%,?
Cc1c(Cl)cnc(NC(=O)CSc2n[nH]c(N)n2)c1Cl,3.5%,-11.0%,.,-4.1%,0.6%,1.7%
CCN(CC)c1ccc(C=C2C(=O)OC3(CCCC3)OC2=O)cc1,4.7%,?,-1.3%,-1.3%,?,-2.4%
CCCCOc1ccc(-n2nc(C)cc2C)nn1,17.6%,?,-13.0%,?,16.9µM*,?
CCN1C(=O)/C(=C/c2ccc(N3CCCC3)cc2)NC1=S,-2.6%,?,-17.7%,-3.1%,19µM*,0.2%
COC(=O)c1nnn(CC(=O)Nc2c(C)cccc2C)c1N,.,.,-2.9%,.,-1.5%,.
O=C(NCCCc1nc2ccccc2n1Cc1ccccc1F)c1ccco1,.,.,-11.8%,.,-7.3%,.
CCOC(=O)c1cccc(NC(=O)C2CCN(S(=O)(=O)c3cn(C)cn3)CC2)c1,.,.,.,.,-12.0%,.
